This is a sample that favours compounds with a hit; in the whole collection about 31% have one here.
CYP2C9 activ = activators of human CYP2C9. recombinant CYP2C9, luciferin-H conversion, luminescence; hits give high values; factor 1 = untreated enzyme, 0 = blocked. activation factor at 5 µM. 1.4% of 96,000 active;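 active means activation factor of 2 or more for CYP2C9 at a 5 µM dose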;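 further: 0 = sulfaphenazole-blocked wells and 1 = vehicle-only wells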
CYP2C19 act = activators of human cytochrome P450 2C19; recombinant CYP2C19, luciferin-H EGE luminescence; hits give high values; 0 = fully inhibited enzyme, 1 = untreated enzyme; AID 1025; activation factor at 5 µM; 96,000 tested, under 10 active; P33261;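 active means activation factor of at least 2 at 5 µM in the primary screen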;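 further: 0 = wells with 2.5 mM tranylcypromine and 1 = vehicle-only wells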
CYP2C9 inh = inhibitors of human CYP2C9. CYP2C9 Supersomes, luciferin-H conversion, luminescence. inhibition, % at 5 µM. 20% of 96,000 active. AID 777;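 active means blocking of liver enzyme CYP2C9 beyond about 50% at 5 µM, limit read from the data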
CYP2C19 inhib = blocks human cytochrome P450 2C19; CYP2C19 Supersomes, luciferin-H EGE luminescence, 30 min; inhibition, % at 5 µM; 21% of 96,000 active; AID 778;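 active means CYP2C19 inhibition above a set limit at 5 µM in the primary screen, cut at about 50% in these data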;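 further: plate controls were negative control wells for no effect and 2.5 mM tranylcypromine positive control for full effect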
* hit, by the source's call.

SMILES	CYP2C9 activ	CYP2C19 act	CYP2C9 inh	CYP2C19 inhib
CN(C)c1nc(N)nc(CSc2nnnn2C)n1	1.3	1	-26	-4
COc1cc2c(cc1OC)-c1nnc(-c3cccs3)n1C1(CCCC1)C2	1.1	1.1	-12	-9
O=C(CSc1nc(-c2ccco2)cc(C(F)(F)F)n1)Nc1cccnc1	0.5	0.7	53*	26
COC(=O)c1ccc(Cl)c(NC(=O)CN2CCN(C)CC2)c1	1.2	1	-23	-3
Cc1onc(-c2ccccc2)c1C(=O)OCC(=O)c1ccccc1	0.5	0.3	54*	69*
CCn1c(/C=N/c2nc3ccccc3n2C)nc2ccccc21	0.9	1	12	1
C=CC[n+]1c(-c2ccc(OCC)cc2)csc1NNC(=O)Nc1ccccc1	0.9	0.9	13	6
COC(=O)c1cnn(-c2cc(Oc3cccc(C)c3)ncn2)c1N	0.3	0.7	70*	35
Cc1nc(N2CCN(c3ccccc3)CC2)[nH]c(=O)c1Cc1ccccc1	1	1	0	1
O=C(NCCCN1CCOCC1)c1ccc(CS(=O)(=O)Cc2ccc(Cl)cc2)o1	1	1	2	-4
CCn1cc(C(=O)N2CCCc3ccccc32)c2cc(OC)c(OC)cc2c1=O	0.8	0.4	21	56*
CCn1c(=O)cc(SCC(=O)Nc2cc(OC)c(OC)c(OC)c2)c2ccccc21	2.9*	0.2	-188	77*
CC1CCN(S(=O)(=O)Cc2ccccc2Cl)CC1	3.4*	0	-238	96*
COc1ccc(CNCc2ccco2)cc1OCc1ccccc1	1.1	0.4	-5	65*
Cc1ccc2[nH]c(=O)c(CN(Cc3ccco3)S(=O)(=O)c3c(C)ccc4nsnc34)cc2c1	0.9	0.9	14	10
CCN(CC(=O)Nc1ccc2c(c1)OCCO2)Cc1cc(=O)oc2c(C)c(C)ccc12	0.2	0.1	84*	92*
Cc1ccnc2nc(C(=O)NCCc3ccc(F)cc3)nn12	1.2	0.8	-22	15
Cc1sc2nc(C(C)(C)C)oc(=O)c2c1C	0.8	0.7	19	29
CC(C)(C)NC(=O)CN(Cc1cccs1)C(=O)CCC(=O)Nc1nccs1	0.8	0.9	15	9
Nc1cccc(C(=O)Nc2ccco2)c1	0.2	0	79*	98*
COc1ccccc1OCC(=O)OCC(=O)Nc1ncc(Cl)cc1Cl	1.2	1.2	-18	-19
C=CCNS(=O)(=O)CC12CCC(CC1=O)C2(C)C (configuration not stated)	1	0.9	-4	6
CC1CCc2c(sc3ncnc(NCCCOC(C)C)c23)C1 (configuration not stated)	0.1	0	89*	98*
CCOc1ccc(NS(=O)(=O)c2cc(OC)ccc2OC)cc1	0.2	0.5	79*	49
CCOC(=O)c1cc(C)n(-n2cnnc2)c1C	1.2	1.2	-22	-18
SMILES	CYP2C9 activ	CYP2C19 act	CYP2C9 inh	CYP2C19 inhib
Cc1ccc2c(c1)N(CCC(=O)NCc1cccs1)C(=O)C(C)O2 (configuration not stated)	0.3	0	74*	97*
COC(=O)c1[nH]c2ccccc2c1NC(=O)CN1CC(C)OC(C)C1 (configuration not stated)	1.1	1.1	-11	-9
CCN(c1ccc(NC(=O)COC(=O)CCC(=O)c2ccc(F)cc2)cc1)C(C)C	0.8	0.4	23	63*
O=C1NC2(CCc3ccccc32)C(=O)N1CCOc1ccc(Cl)cc1 (configuration not stated)	0.2	0.9	77*	6
CC1=C(C(=O)OCCOc2ccccc2)C(c2ccc(C)o2)C2=C(CC(C)(C)CC2=O)N1 (configuration not stated)	0.2	0.2	82*	78*
OC(CN1CCN(c2ccccn2)CC1)Cn1c2ccccc2c2ccccc21 (configuration not stated)	0.5	0.4	54*	57*
Cc1cc(C)n(C(=O)c2ccc(NC(=O)C3COc4ccccc4O3)cc2)n1 (configuration not stated)	1.7	0.6	-67	45
Cn1ccnc1SCC(=O)Nc1ccc(Oc2ccccc2)cc1	0.3	0.1	71*	88*
Cc1cc(C(=O)c2ccccc2)nc2ccccc12	3.2*	0.3	-216	68*

Screening results: PubChem BioAssay, Sanford-Burnham Center for Chemical Genomics
